Screens from PubChem.
Only some compounds are listed: those with a hit (about 11% of all), similar ones and a draw of the others.
HEK293 tox – cytotoxic compounds in HEK 293 cells | HEK 293 viability, ATP luminescence (CellTiter-Glo), 48-72 h | Potency, µM (series often up to 115 µM), hits mostly inhibitors | 94,000 tested, 6.6% active; also: nearly all actives have a fitted effect of over 60% in size
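HEK 293 cells seeded at 250 cells/well were exposed to compound for 48 or 72 hr at 37 degree Celsius. Viability taken as ATP content by CellTiter-Glo luminescence.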
3T3 cytotox – NIH 3T3 cell cytotoxicity; NIH 3T3 viability, CellTiter-Glo ATP luminescence, 48-72 h; Potency, µM (doses to about 96.7 µM), usual class: inhibitors; 94,000 tested, 4.3% active; also: nearly all actives have a fitted effect of over 55% in size
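Viability of NIH 3T3 cells after 48 or 72 hr compound treatment at 37 °C was assessed by CellTiter-Glo, with luminescence imaged following a 10 min room-temperature step.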
hNpr1 antagonist – antagonists of human natriuretic peptide receptor Npr1 | HEK293 hNpr1 GloSensor cGMP, ANP-stimulated luminescence | 76,000 tested, 1.6% active | P16066 | Potency, µM (titrated, usually from 46.3 µM), hits mostly inhibitors; calls by dose curve; also: nearly all actives have a fitted effect of over 60% in size
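HEK293 cells stably expressing human Npr1 and cGMP GloSensor pGS-40F, loaded 2 h with 2% GloSensor reagent, given compound 30 min at room temperature. Luminescence read before and 20 min after 0.1 nM hNppA.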
FLuc inh – blocks purified firefly luciferase enzyme activity | P08659 | purified P. pyralis luciferase, luminescence, biochemical | Potency, µM (top dose mostly 115 µM), hits mostly inhibitors | 76,000 tested, 2.5% active | AID 1347043; also: nearly all actives have a fitted effect of over 65% in size
Target sequence (P08659 whole entry, looked up): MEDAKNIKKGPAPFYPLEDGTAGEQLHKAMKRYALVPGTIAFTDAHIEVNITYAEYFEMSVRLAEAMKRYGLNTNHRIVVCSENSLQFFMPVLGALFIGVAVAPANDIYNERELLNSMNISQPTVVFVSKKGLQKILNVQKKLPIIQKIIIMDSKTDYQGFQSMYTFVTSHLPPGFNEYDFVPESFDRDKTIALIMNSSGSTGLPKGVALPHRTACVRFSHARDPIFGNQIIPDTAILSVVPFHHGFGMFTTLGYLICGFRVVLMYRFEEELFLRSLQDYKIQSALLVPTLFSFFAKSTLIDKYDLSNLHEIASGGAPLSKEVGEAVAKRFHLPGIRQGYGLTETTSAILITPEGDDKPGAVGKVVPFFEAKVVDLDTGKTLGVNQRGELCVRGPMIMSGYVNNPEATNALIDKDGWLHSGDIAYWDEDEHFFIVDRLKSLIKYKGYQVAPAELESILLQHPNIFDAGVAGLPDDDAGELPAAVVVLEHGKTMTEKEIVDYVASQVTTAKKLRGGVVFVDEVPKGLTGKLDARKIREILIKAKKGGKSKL
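Biochemical qHTS: compound (6-point titration) added to 10uM D-luciferin plus 10uM ATP in Tris acetate pH 7.5 buffer with Mg, Tween-20 and BSA, then purified enzyme at 10nM; light output imaged.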
Numbers stand for hits; 0 = inactive; ? = inconclusive; - = no result given. Unless noted, calls follow the shape of the dose curve; as a rule, active = well fitted curve in the direction sought with a large enough effect; inconclusive = small, poorly fitted or top-dose-only effect, or another doubt; inactive = no such curve, though single readings can be large; an effect the other way counts as inactive or inconclusive.

SMILES | HEK293 tox | 3T3 cytotox | hNpr1 antagonist | FLuc inh
CC(C)Cn1c(=O)c(C(=O)N2CCN(C(=O)C3CCCC3)CC2)nc2cccnc21 | 0 | 0 | - | -
O=S(=O)(Cc1ccccc1)N1CCCC(OCc2noc(C3CCOCC3)n2)C1 (centres undefined) | 0 | 0 | - | -
CCOC(=O)C1CCN(C(=O)c2cn3cc(-c4ccc(C(F)(F)F)cc4)sc3n2)CC1 | ? | 39.8µM | - | -
CN(C)c1ccc(C(=O)NC2CCN(c3cnn(C)c(=O)c3)CC2)cc1 | 0 | 0 | 0 | 0
COc1cccc(CN2CCC(Cc3ncc(C)n3CC3CC3)C2)c1OC (centres undefined) | 44.7µM | ? | 0 | 0
CC(C)(Oc1nn(Cc2cccc(Cl)c2)c2ccccc12)C(=O)N1CCCC1 | ? | 50µM | 0 | 0
COc1ccc(-c2cc(C[C@H]3CNCC[C@H]3CC(=O)NC(C)C)no2)cc1 | 0 | 0 | 0 | 0
O=C(Cc1c[nH]c2ncc(-c3ccccc3)cc12)NCc1ccncc1 | ? | 28µM | 0 | 0
CCOC(=O)C1CCCN(C(=O)C2CCc3nnc(C4CC4)n32)C1 (centres undefined) | ? | 25.1µM | - | -
Cc1ccc(CN2Cc3[nH]cnc3C[C@H]2c2nc(-c3ccc4ccccc4c3)no2)cc1 | 63µM | 45µM | 0 | 63µM
CCCCc1cc(C[C@H]2CNCC[C@H]2CC(=O)N(C)Cc2ccccc2)no1 | 100µM | ? | 0 | 0
NCc1ccc(-c2cc(F)cc(F)c2)cc1 | ? | 50µM | - | -
CCC(CC)NC(=O)CCC1CCN(C(=O)c2ccccc2Cl)CC1 | ? | 0 | 0 | 39.8µM
O=C(Nc1cccc(-c2nnc3n2CCCC3)c1)c1ccc(Cl)cc1 | ? | ? | 0 | ?
O=C(C1CC1)N1CCN(C2CCN(Cc3ccccn3)C2=O)CC1 (centres undefined) | 0 | 0 | 0 | 0
CN1C[C@H](C(=O)NCc2ccncc2)C[C@H]1c1cccc(C(F)(F)F)c1 | ? | 0 | 0 | 0
CCNc1ncnc2sc3c(c12)CCN(Cc1ccc[nH]1)C3 | ? | 40µM | 0 | 0
COc1cccc(CC(=O)N2CCC3(CC2)CC(N2CCCC2)CCO3)c1 (centres undefined) | 0 | 0 | - | -
COCCCn1c(=O)c(C(=O)N2CCN(C(=O)COC)CC2)nc2cccnc21 | 0 | 0 | - | -
COC(=O)c1cccc2nc([C@H]3CCN(Cc4ccccc4C)C3)oc12 | 89µM | ? | 0 | 0
Cn1cc(-c2cc(=O)c3ccnc(-c4cccc5[nH]ccc45)c3o2)cn1 | ? | ? | 0 | 0
O=C(c1ccco1)N1CC(Oc2ccccc2-c2nc(-c3ccccc3)no2)C1 | 25µM | 32µM | 0 | ?
Cn1ncc2c(C(=O)NCCCc3ccccc3)cc(-c3ccc(C(F)(F)F)cc3)nc21 | ? | 0 | - | -
O=c1c2nc(Nc3cccc(F)c3)ccc2ncn1Cc1ccccc1 | 79µM | ? | 0 | ?
CCCS(=O)(=O)N1CC(c2nc(-c3ccncc3)no2)C1 | 0 | 0 | - | -
SMILES | HEK293 tox | 3T3 cytotox | hNpr1 antagonist | FLuc inh
Cc1cc(C(=O)N2CCCC(O)(CN3CCCC3)C2)ccc1Cl (centres undefined) | 0 | 0 | 0 | 0
O=C(Nc1ccc2c(c1)OCCO2)N1c2ccccc2CC1c1nc(C2CC2)no1 (centres undefined) | ? | 0 | 0 | 13µM
O=C1NCCCCCCN(C(=O)CCC2CCCC2)[C@H]2C[C@H](c3nc(Cc4ccccc4)no3)C[C@@H]12 | 32µM | ? | 0 | 0
COCCCn1c(=O)c(C(=O)N2CCN(C(C)=O)CC2)nc2cccnc21 | 0 | 0 | - | -
Cc1noc(C)c1-c1cc(-c2ccc3c(c2)C(=O)NC3)cn2cncc12 | 0 | 13µM | 0 | 0
O=C(NCc1cccc(C(F)(F)F)c1)c1cc(-c2cc(Cl)cc(Cl)c2)c2nncn2n1 | 0 | 0 | - | -
CSc1cccc(NC(=O)C2CCCN(c3cnc4nc(C)c(C)nc4c3)C2)c1 (centres undefined) | 0 | 0 | 0 | 0
Cc1cccc(CN2CCC3(CC2)COCCN3C(=O)OCc2ccccc2)c1 | 39.8µM | 39.8µM | 0 | 0
O=C(NCCc1ccc(Cl)cc1)C1CCCCN1Cc1ccc(-c2ccsc2)cc1 (centres undefined) | 39.8µM | 25.1µM | - | -
O=C(NCC(F)(F)F)C1CCCN1c1nccc(Nc2ccccc2F)n1 (centres undefined) | ? | 0 | - | -
Cc1ncsc1CN1CCC(Cc2ncc(C)n2CC2CC2)C1 (centres undefined) | 0 | 0 | 0 | 0
CCC1Oc2ccc(NC(=O)c3ccc(C#N)cc3)cc2CN(Cc2ccccc2F)C1=O (centres undefined) | 44.7µM | ? | 0 | 0
COC(=O)[C@@H]1Cc2c([nH]c3ccccc23)[C@@H]2C[C@@H](NCCNC(C)=O)C[C@@H](c3cccc(Cl)c3)N12 | 31.6µM | 28.2µM | 0 | 0
CN(C)c1ccc(-c2nnc([C@H]3CCN(Cc4ccccc4)C3)o2)cc1 | ? | ? | 0 | 63µM
Cc1noc(C)c1-c1cc2c(cc(C)n2CCN(C)C)c(Nc2ccncn2)n1 | 100µM | 25.1µM | 0 | 0
OC[C@@H]1O[C@H](CN(Cc2cccc(Cl)c2)Cc2cccc(Cl)c2)C(N2CCOCC2)[C@@H]1O (some centres undefined) | 0 | 0 | 0 | 0
CCOC(=O)c1ccccc1NC(=O)Cn1nc2n(c1=O)CCCCC2 | 0 | 0 | 0 | 0
Cc1ccc(CNC(=O)c2ccc3c(c2)CN(C2CCC2)CCO3)cc1 | 0 | 0 | 0 | 0
Cc1cc(C)cc(C(=O)NC2CCCN(c3cc(-c4ccc(F)cc4)[nH]n3)C2)c1 (centres undefined) | 44.7µM | ? | 0 | 0
CCC1Oc2ccc(NC(=O)c3cccc(F)c3)cc2CN(Cc2ccccc2F)C1=O (centres undefined) | 35.5µM | ? | 0 | 0
O=C(NC1CCCCC1)c1ccc(CN2C(=O)NC3(CCS(=O)(=O)CC3)C2=O)cc1 | 0 | 0 | 0 | 0
O=C(NCCc1ccc(Cl)cc1)c1ccc2nnc(-c3cccc(C(F)(F)F)c3)n2c1 | ? | 22.4µM | - | -
O=C(NC1CCN(c2nc3ncccc3o2)C1)c1ccccc1Cl (centres undefined) | 0 | 0 | - | -
COc1cc(-c2nc(CN3CCCC(CN)C3)c(C)o2)cc2c1OCO2 (centres undefined) | 39.8µM | ? | 0 | 0
Cc1ccc(C(=O)N(C)Cc2cccc(C(F)(F)F)c2)cc1 | 100µM | ? | 0 | 0
SMILES | HEK293 tox | 3T3 cytotox | hNpr1 antagonist | FLuc inh
O=C(c1csc(Cc2ccccc2)n1)N1CC[C@H](CO)[C@@H](O)C1 | 0 | 0 | 0 | 0
Cc1ccc2c(n1)N(C)[C@H](CO)CCN(C(=O)Nc1ccccc1)C2 | 0 | 0 | 0 | 0
CN(Cc1ncc[nH]1)c1ccc(-c2nc(CCCc3ccccc3)no2)cn1 | 44.7µM | ? | ? | ?
O=C(Nc1cccc(-c2nnc3n2CCCC3)c1)c1cc(-c2ccccc2)n[nH]1 | 28µM | 0 | ? | 2.2µM
O=C(NCc1ccccc1F)c1noc(-c2ccc3c(c2)OCO3)n1 | 0 | ? | 0 | 31.6µM
Cc1cc(C)cc(-c2ccc(C=O)cc2)c1 | 126µM | ? | - | -
CN1Cc2cccn2CC1CNC(=O)c1ccsc1 (centres undefined) | 0 | 0 | 0 | 0
COc1cccc(Nc2nc(-c3c(C)noc3C)cc3cc(CN(C)C)oc23)c1 | 44.7µM | 44.7µM | 0 | 0
COC(=O)[C@@H]1Cc2c([nH]c3ccccc23)[C@H]2C[C@@H](N3CCOCC3)C[C@@H](c3ccc(F)cc3)N21 | ? | ? | 0 | 0
